Screening results (PubChem)
CF NFkB block: blocks PAF-induced NF-kB reporter in cystic fibrosis cells; KKLEB NF-kB-GFP reporter, GFP fluorescence overnight; inhibition, % at 5 µM; hit rate 0.86% among 360,000; AID 588850;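 active = at least 50% inhibition at 5 µM, scaled per plate between neutral and stimulator controls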;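 note: PAF is a Pseudomonas aeruginosa culture filtrate used as stimulus; plate controls were PAF-stimulated DMSO wells for no effect and unstimulated DMSO wells for full effect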
KKLEB tox: CF airway cell cytotoxicity counter-screen | KKLEB CF airway cells viability, ATPlite luminescence, overnight; stronger effect = lower value; cells stimulated with P. aeruginosa culture filtrate | activity change (cytotoxicity), % at 5 µM | hit rate 0.36% among 360,000;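 active = corrected activity change at or below -50% at 5 µM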
Mdm2 MdmX PPI: inhibitors of human Mdm2/MdmX interaction. O15151+Q00987. AID 485346. SaOS-2 split-luciferase Mdm2/MdmX complementation, luminescence. hit rate 3% among 330,000. inhibition, % at 8 µM;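 active = inhibition of at least 50% at 8 µM in the primary screen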
LGR2 antag: Drosophila LGR2 receptor signaling inhibition | HEK293 LGR2, CRE-luciferase, bursicon-stimulated, 4 h | inhibition, % at 9.99 µM | hit rate 0.35% among 380,000 | AID 720647;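 active = drop in luminescence signal, shown as inhibition above about 50% in the replicate tests, limit read from the data, passing the limit was not always enough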;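 note: agonist challenge used bursicon conditioned medium at about half maximal strength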
Peg3 promoter: inhibitors of Peg3 promoter; HeLa PEG-Prom luciferase reporter, luminescence, overnight; inhibition, % at 20 µM; hit rate 1.7% among 360,000;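 active = inhibition of at least 50% at 20 µM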
HSP90 refold inh: HSP90 refolding inhibition in rabbit reticulocyte lysate | luciferase refolding luminescence, 3 h | inhibition, % at 5.6 µM | hit rate 0.91% among 290,000;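 active = inhibition above the screen-wide mean plus 3 SD, computed separately per campaign, cut at about 16% in these data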;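 note: 0% = DMSO wells and 100% = 60 µM geldanamycin wells; inhibitors lower the luminescence because luciferase stays unfolded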
Mdm2 MdmX conf: human Mdm2/MdmX binding inhibition, confirmed; shares compounds with Mdm2 MdmX PPI; luminescent assay; inhibition, % at 8 µM; hit rate 55% among 10,000; AID 489028; in the data active = inhibition above about 40%
Full FLuc ctr: full-length luciferase inhibition in Mdm2/MdmX counter-screen. shares compounds with Mdm2 MdmX PPI. SaOS-2 full-length luciferase counterscreen, luminescence. inhibition, % at 8 µM. hit rate 77% among 6,200;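 active = mean inhibition at 8 µM reaching about 37%, which flags the compound as non-specific, limit read from the data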;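 note: p53-null SaOS-2 cells with luciferase driven by a doxycycline-inducible promoter; compound on cells about two nights before reading with doxycycline added after day one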
* hit, by the source's call; . = not tested or not shown. Hits are enriched below; roughly 3.6% of the tested compounds scored in any of these assays.

SMILES	CF NFkB block	KKLEB tox	Mdm2 MdmX PPI	LGR2 antag	Peg3 promoter	HSP90 refold inh	Mdm2 MdmX conf	Full FLuc ctr
COC(=O)c1[nH]c2ccc(Br)cc2c1NC(=O)CN1CCN(C2CCCCC2)CC1	-7	-11	99*	.	104*	3	99*	51*
COc1ccc(-c2cccc(-c3cc(=O)oc4cc5c(cc34)OCO5)c2)cc1	-6	-1	54*	-3	-3	.	24	.
O=S(=O)(CCSc1ccccn1)c1nc2ccccc2s1	32	-35	80*	39	60*	-3	48*	39*
C=CCc1cccc(/C=N/NC(=O)c2ccc3nc[nH]c3c2)c1O	12	5	67*	-7	24	-11	52*	26
N#Cc1c2ccc([N+](=O)[O-])cc2[n+]([O-])n1-c1ccccc1	-24	-38	77*	12	100*	.	35	.
COC(=O)CCC(=O)NC(=S)Nc1sc(C)c(C)c1C(N)=O	43	-35	61*	-18	6	2	58*	91*
c1ccc(-c2cc(NCCN3CCCCC3)c3ccccc3n2)cc1	-39	-5	57*	3	101*	1	46*	51*
OCCNc1nc(N2CCCCC2)nc2ccccc12	3	3	4	10	13	2	.	.
Cc1noc(C)c1S(=O)(=O)Nc1ccc2c(c1)C(=O)N([C@@H](C)CO)C[C@@H](C)[C@H](CN(C)S(=O)(=O)c1c(C)noc1C)OCCCC[C@@H](C)O2	.	.	.	-3	.	.	.	.
C[C@@H]1CN([C@@H](C)CO)C(=O)Cc2cc(NS(=O)(=O)c3ccccc3)ccc2O[C@@H]1CN(C)Cc1ccc(C(=O)O)cc1	.	.	.	23	.	.	.	.
CCCNC(=O)N(C)C[C@H]1Oc2cc(C#CC3CC3)ccc2S(=O)(=O)N([C@@H](C)CO)C[C@@H]1C	.	.	.	-8	.	.	.	.
O=C(NCC[C@H]1CC[C@@H](NS(=O)(=O)c2ccc(F)cc2)[C@@H](CO)O1)Nc1ccc(F)cc1	.	.	.	-14	.	.	.	.
CCN1CCCC1CN(Cc1cc2ccc(C)cc2[nH]c1=O)C(=S)Nc1ccc(F)cc1 (stereo not drawn)	13	-6	60*	16	5	2	35	63*
O=C(c1ccc2c(=O)n3c(nc2c1)CCCCC3)N1CCN(C(c2ccccc2)c2ccccc2)CC1	9	-14	63*	15	27	10	22	.
COc1ccc(CN(C)C[C@H]2Oc3ccc(NC(=O)Nc4ccccc4)cc3CC(=O)N([C@@H](C)CO)C[C@@H]2C)cc1	.	.	.	3	.	.	.	.
COc1ccc(OCC(=O)Nc2ccccc2-c2ccccc2)cc1	17	-4	53*	1	23	4	59*	62*
CO[C@@H]1CN(C)C(=O)c2cc(NC(=O)NC(C)C)ccc2OC[C@@H](C)N(Cc2ccc(-c3ccccn3)cc2)C[C@H]1C	.	.	.	19	.	.	.	.
CCCC#Cc1ccc2c(c1)O[C@@H](CN(C)Cc1ccc3c(c1)OCO3)[C@H](C)CN([C@H](C)CO)S2(=O)=O	.	.	.	14	.	.	.	.
N#CC1=C(N)OC2=C(CC/C2=C\c2ccccc2Cl)C1c1ccccc1Cl (stereo not drawn)	4	-5	66*	-10	50	1	7	.
COC(=O)CC1COc2ccccc2N1S(=O)(=O)c1ccc(Br)cc1 (stereo not drawn)	10	0	-11	9	38	2	.	.
CCCOc1ccc(C(=O)NNC(=S)NC(=O)c2cccs2)cc1	4	1	60*	19	30	-8	37	.
C/C(=N\NC(=O)c1ccccc1O)c1ccc(NC(=O)Cc2ccccc2)cc1	-38	17	51*	-13	-28	-1	20	.
COc1ccc(-c2sc3ccc(OC)cc3c2-c2ccc(OC)c(F)c2)cc1	-28	19	3	1	15	.	.	.
COc1cc(/C=N/Nc2nc(-c3ccc(S(=O)(=O)N(C)C)cc3)cs2)ccc1O	-4	9	82*	-8	8	7	56*	81*
O=C(CCl)Nc1cn(-c2ccccc2)nc1-c1ccccc1	46	-71*	75*	.	84*	4	33	34
SMILES	CF NFkB block	KKLEB tox	Mdm2 MdmX PPI	LGR2 antag	Peg3 promoter	HSP90 refold inh	Mdm2 MdmX conf	Full FLuc ctr
CCOc1cc(NC(=O)c2ccccc2C)c(OCC)cc1NC(=O)C1=Cc2ccccc2OC1	16	-16	62*	.	25	1	16	.
CS(=O)(=O)N(CC(=O)N/N=C/c1ccccc1C(=O)O)c1cccc(Cl)c1Cl	-4	10	6	-4	-1	4	.	.
O=C(Nc1cccc(-c2csc(Nc3ccc(Cl)cc3)n2)c1)c1ccccc1	-25	-2	41	-3	-81	.	.	.
COc1ccc(C=C2c3ccccc3C(=O)c3ccccc32)c(OC)c1	18	-2	66*	0	-16	7	57*	97*
O=C(NNC(=O)c1cc2cc3ccccc3nc2s1)c1cccc(Cl)c1	-2	2	57*	.	-4	-2	36	109*
CN(C)c1cccc2c(C=C(C#N)C#N)ccc(N(C)C)c12	-6	-4	-11	-2	4	-3	.	.
N#C[C@@H]1[C@H](c2ccccc2-c2ccccc2)[C@H](CO)N1C(=O)Cc1ccncc1	.	.	.	0	.	.	.	.
CCOC(=O)c1c(CSC(=N)N)n(-c2ccc(Br)cc2)c2cc(Br)c(OC(C)=O)cc12	-10	16	.	8	-1	8	.	.
CCN(CC)c1ccc(/C=C(/C#N)c2nc3ccc(C)cc3[nH]2)c(OC(C)C)c1	-94	-5	52*	0	-15	-2	44*	79*
N#Cc1ccc(-c2ccc([C@H]3[C@@H](CO)N4C(=O)CN(C(=O)C5CCCC5)C[C@H]34)cc2)cc1	.	.	.	-6	.	.	.	.
CS(=O)(=O)N1C[C@H](O)COC[C@@H]2O[C@@H](CC(=O)NCCc3ccncc3)CC[C@H]21	.	.	.	11	.	.	.	.
CN(C)c1ccc(NC(=O)CSc2nc(C3CC3)nc3ccccc23)cc1	22	-21	79*	5	32	1	44*	54*
Cc1cc(C)c2nc(C)cc(N/N=C/c3ccc(O)cc3)c2c1	8	-81*	98*	-4	108*	2	100*	50*
CC(C)[C@H](NC(=O)c1ccccc1Cl)C(=O)Nc1nc(-c2ccccn2)cs1	-15	-8	64*	10	35	-1	53*	36
O=[N+]([O-])c1ccc(Sc2cccc3cccnc23)c([N+](=O)[O-])c1	-22	-6	93*	37	97*	2	86*	57*
